Hit rate of the full screen: of about 96,000 compounds, about 19,000 (20%) were called active. The list is a sample of the results. Unmarked numbers belong to inactive results.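 Rule for the calls: active = blocking of liver enzyme CYP2C9 beyond about 50% at 5 µM (limit read from the data); inactive = the rest.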
target: Cytochrome P450 2C9 (Homo sapiens) (UniProt P11712); assay: blockers of cytochrome P450 2C9 activity – biochemical, luminescence, ADME assay, primary screen (AID 777); conditions: CYP2C9 Supersomes, luciferin-H conversion, at 5 µM, hits give high values
Sequence (P11712 whole entry, looked up): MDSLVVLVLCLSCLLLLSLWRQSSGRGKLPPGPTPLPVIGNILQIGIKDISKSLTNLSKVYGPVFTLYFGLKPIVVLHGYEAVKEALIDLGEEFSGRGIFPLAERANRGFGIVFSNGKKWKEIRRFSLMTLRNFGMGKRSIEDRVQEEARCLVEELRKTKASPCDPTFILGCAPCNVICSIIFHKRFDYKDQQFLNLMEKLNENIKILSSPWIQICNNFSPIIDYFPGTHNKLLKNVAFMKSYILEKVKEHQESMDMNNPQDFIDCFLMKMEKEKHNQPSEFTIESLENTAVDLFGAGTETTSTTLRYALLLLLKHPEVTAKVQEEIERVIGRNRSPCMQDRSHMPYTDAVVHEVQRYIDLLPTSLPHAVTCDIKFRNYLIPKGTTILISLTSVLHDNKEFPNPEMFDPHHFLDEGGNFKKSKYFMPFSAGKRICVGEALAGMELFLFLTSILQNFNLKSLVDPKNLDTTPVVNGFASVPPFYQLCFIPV

Compound | inhibition
Cc1ccccc1NC(=O)C(C)c1ccc(-c2ccccc2)c(F)c1 (stereo unspecified) | 67.2% (active)
COC(=O)c1cc(S(=O)(=O)NC2CCN(Cc3ccccc3)CC2)cn1C | -9.6%
COC(=O)c1ccccc1NC(=O)C1CCN(S(=O)(=O)c2cc(OC)ccc2OC)CC1 | 92.2% (active)
CC(C)CCNC(=O)CN(C(=O)Cn1nnc(-c2ccc(F)cc2)n1)C1CCCC1 | 17.3%
Cc1cc(C)nc(N2C(=O)CC(Cc3ccccc3)C2=O)n1 (stereo unspecified) | -14%
CCOCCCNC(=O)C(NC(=O)c1ccc(=O)[nH]c1)c1ccc(C)cc1 (stereo unspecified) | 16.2%
NC(=O)C1(N2CCCCC2)CCN(C(=S)Nc2ccc(Cl)cc2)CC1 | 20.5%
CC(=O)c1cccc(NC(=O)Nc2ccc(C)cc2)c1 | 17.7%
O=C(NCCCN1CCN(C2CCCCC2)CC1)Nc1ccccc1C(F)(F)F | 0.7%
CCN1CCN(C(=O)CN(C)S(=O)(=O)c2ccc(OC)cc2)CC1 | -20.1%
COc1ccc(C2OC(=O)CC2C(=O)NC(C)C)cc1 (stereo unspecified) | 3.6%
CN(C)C(=O)c1cc(Br)ccc1Cl | -6.9%
COc1ccc2[nH]c(=O)c(CN(Cc3nnnn3CCc3ccccc3)CC3CCCO3)cc2c1 (stereo unspecified) | 68% (active)
O=C(c1ccc(Cl)cc1)c1ccc(OCC(O)CN2CCCCC2)cc1 (stereo unspecified) | 7.1%
Nc1cc(=O)nc(SCc2ccccc2)n1Cc1ccco1 | 7.5%
CSC1=NCCN1C(=O)c1ccc(S(=O)(=O)N2CCOCC2)cc1 | 0.8%
COCn1c(COc2ccccc2)nc2ccccc21 | 43.7%
O=C(c1cn(-c2ccccc2)nc1-c1cccnc1)N1CCCCC1 | 52.5% (active)
O=C(c1ccco1)N(Cc1nc2ccccc2c(=O)[nH]1)C1CCCC1 | -20.5%
Cc1cc([N+](=O)[O-])c(N2CCC[C@@H]2C(=O)O)c([N+](=O)[O-])c1 | 5.1%
COc1ccc(CCNC(=O)CN2CCC(n3nnc4cc(F)ccc43)CC2)cc1OC | 28.1%
CC1CCCC(NC(=O)CN2CCN(Cc3ccc(Cl)cc3)C2=O)C1C (stereo unspecified) | 15.9%
Cn1c(=O)n(C)c2cc(/C=N/NC(=O)c3cccc(Br)c3)ccc21 | -21.3%
CCOc1cc(C(=O)N2CCc3cc(OC)c(OC)cc3C2)ccc1OC(F)F | 30.7%
Brc1ccc(C2=CC(c3ccco3)n3ncnc3N2)cc1 (stereo unspecified) | 3.2%
CCOC(=O)CSc1ncc(-c2cccc(Cl)c2)cn1 | 14.2%
